# The whole screen tested about 69,000 compounds, of which about 420 (0.61%) showed an effect of 50% or more. The list comes from a sample in which strong results are over-represented; it also holds similar structures and randomly drawn compounds.
# Target: T1, Histidine--tRNA ligase (Leishmania infantum) (UniProt A4I591)
# T1 sequence (whole entry): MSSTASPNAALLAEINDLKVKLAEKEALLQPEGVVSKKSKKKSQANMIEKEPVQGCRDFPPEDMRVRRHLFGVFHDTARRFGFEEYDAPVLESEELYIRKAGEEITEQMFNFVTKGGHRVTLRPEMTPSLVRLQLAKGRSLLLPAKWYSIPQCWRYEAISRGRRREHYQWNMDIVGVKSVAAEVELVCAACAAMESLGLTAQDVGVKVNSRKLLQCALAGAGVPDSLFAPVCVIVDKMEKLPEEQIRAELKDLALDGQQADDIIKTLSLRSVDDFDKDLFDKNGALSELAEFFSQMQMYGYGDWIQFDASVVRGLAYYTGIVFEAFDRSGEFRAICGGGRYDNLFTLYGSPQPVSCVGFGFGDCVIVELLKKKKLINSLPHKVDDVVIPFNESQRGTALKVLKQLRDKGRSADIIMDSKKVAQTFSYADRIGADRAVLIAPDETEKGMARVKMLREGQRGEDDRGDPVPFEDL
# Assay: Leishmania infantum Histidine tRNA synthetase (LdHisRS)
# Format: functional
# Parameters: scale not given: in the data most compounds retested in dose-response had high values
# Conditions: 30 µM
row,Structure (SMILES),Percent Effect [%]
1,CCCN(C(=O)COC)c1nc2c(s1)CCc1c-2cnn1C,80
2,Cc1cc(-c2cnc(C)nc2CN(C)C(=O)c2ccccn2)on1,2.07
3,Cc1csc(CN2CC[C@H]3C(=O)N(c4cccnc4)CCO[C@H]3C2)n1,23.1
4,O=C1CC(c2ccco2)c2sc(C(=O)O)c(-c3ccccc3)c2N1 (centres undefined),91.4
5,c1cnn(CCCO[C@@H]2CC[C@H]3[C@H]2OCCN3CC2CCOCC2)c1,13.9
6,CN1CCC(O)(CCNC(=O)[C@@]23CNC[C@@H]2CN(C2CCCC2)C3)CC1,10.3
7,CS(=O)(=O)NC1CCN(C(=O)NCC2CCCO2)CC1 (centres undefined),11
8,Cc1nnc(SC2CCN(c3sccc3C#N)C2=O)[nH]1 (centres undefined),12.2
9,Cc1nc[nH]c1CN1C[C@@H]2CC[C@H](C1)N(C(=O)CCc1cnn(C)c1)C2,16.4
10,CC(C)NC(=O)N1CCC(c2nnc3n2CCNC3)CC1,74.5
11,Cn1cccc(NC(=O)NCCOCc2ccccc2)c1=O,22
12,Cc1cnc(NC(=O)c2csc(NC3CCCC3)n2)s1,21.4
13,O=C1N(c2cccc(F)c2)Cc2nc(=O)n(Cc3ccccc3Cl)n21,12
14,Cc1ccc(N2CC[C@@H]3[C@@H]2CCN3C(=O)c2cscn2)nn1,7.89
15,Cc1n[nH]c(C)c1-c1c(C#N)c(N)nc2c1CCc1[nH]ccc1-2,108
16,COCCN(C)C(=O)c1nc2c(s1)CCCN2c1ncccn1,17.5
17,O=C(c1cocn1)N1CC[C@H]2OCC[C@@]2(COc2ncccc2F)C1,22.4
18,Cc1cc(C)c(CNC(=O)N2CCCC2c2ccccn2)c(=O)[nH]1 (centres undefined),12.3
19,c1cncc(CN2CC[C@@H]3O[C@H](COCCN4CCCC4)CC[C@@H]32)c1,16
20,COCC(=O)N1CCC2(CC1)NC(=O)[C@H]1CN(C(=O)N(C)C)C[C@H]12,25.2
21,CN(C)c1ncccc1N(C)C(=O)Cn1cc(-c2ccccc2)nn1,0
22,O=C(Cc1ccco1)N1C[C@H]2CCC[C@@]2(COc2cccnc2)C1,24
23,CN1CCN(c2ccccc2NC(=O)NCCc2ccc(O)cc2)CC1,21.5

row,Structure (SMILES),Percent Effect [%]
1,CC(C)(C)n1ncc2c1NC(=O)CC2c1c(F)cccc1F (centres undefined),26
2,CC(C)(C)c1cc(NC(=O)CN2CCn3c(nnc3C3CC3)C2)on1,1.79
3,Cc1ccc(CN2C[C@H](N(C)Cc3cncnc3)[C@H]3OCCC[C@H]32)o1,15.4
4,Cc1cccc(C(=O)N2C[C@@H]3OCCN(CCN4CCCC4)[C@@H]3C2)n1,16
5,CC(C)c1n[nH]c(C(=O)Nc2ccccn2)c1Br,0
6,CN(C)c1nc(CNC(=O)Nc2cccc([S+](C)[O-])c2)cs1 (centres undefined),27.1
7,COc1ccccc1C1(CNc2nnc(C)c(C)c2C#N)CCOCC1,37
8,Cc1nc(CN2CCO[C@H]3[C@H](OCC(=O)N(C)C)CC[C@@H]32)cs1,-9.73
9,CC(Cn1cccn1)NC(=O)C1=Cc2ccccc2OC1 (centres undefined),16
10,Cn1cc(NC(=O)N2CCC(OCc3ccccc3)CC2)ccc1=O,103
11,CCOC1CCN(C(=O)Nc2ccc(=O)n(C)c2)CC1,114
12,CCc1ccc2c(C3CN(S(C)(=O)=O)C3)ncn2c1,12.6
13,CC(=O)N1CCO[C@@H]2CN(S(=O)(=O)c3ccc(C)cc3)CC[C@@H]2C1,50.9
14,Cc1ccc(-c2noc(CN3CCc4nn(C)c(=O)cc4C3)n2)cc1,70.7
15,Cc1cc(N2CCOCC2)ccc1NC(C)c1nc(C(C)C)no1 (centres undefined),39.1
16,c1ccc(-c2noc(CN3CCc4cncnc4C3)n2)nc1,36
17,CC(C)=CCN1C[C@H]2CC[C@@H]1CN(C(=O)CCc1n[nH]c(C)n1)C2,-42.5
18,COCCN1C[C@H]2CC[C@@H]1CN(C(=O)CCc1n[nH]c(C)c1C)C2,13.9
19,CCNC(=O)N1CC[C@H]2CC(=O)N(CC(N)=O)CC[C@H]2C1,11.1
20,CN1CCCC1c1cccc(Cc2ccccc2F)n1 (centres undefined),16.7
21,O=C1CC(c2ccc(C(=O)O)cc2)c2ncn(-c3cccc(Cl)c3)c2N1 (centres undefined),51.7
22,c1csc(N2CCCN(c3ncnc4sccc34)CC2)n1,22.4
23,CC(=O)N1CCC2(CC1)CC[C@@]1(C(=O)N(C)C)CN(S(C)(=O)=O)C[C@@H]21,13.2

row,Structure (SMILES),Percent Effect [%]
1,Cc1c(Cl)cccc1NC(=O)Cn1cc(C(=O)O)ccc1=O,55
2,NC(=O)CN1CCN(CC2CC2)c2ccccc21,56.2
3,CCS(=O)(=O)N1CCO[C@H]2[C@H](OCC3CCCC3)CC[C@@H]21,20.8
4,CS(=O)(=O)NC[C@@H]1OC[C@H]2CN(C(=O)c3ccc[nH]3)CC[C@H]21,-383
5,O=C(Cc1ccncc1)N1C[C@@H]2CC[C@H](C1)N(Cc1ccccc1)C2=O,6.56
6,O=C(O)c1ccccc1-c1ccc(CN2CC(c3ccncn3)C2)o1,29.4
7,CN(C)C[C@H]1OC[C@@H]2CN(C(=O)NCc3cccc(F)c3)CC[C@@H]21,0
8,Cc1occc1C(=O)N1C[C@@H](OCc2cccnc2)[C@H]2OCCC[C@@H]21,28.2
9,Cc1c(-c2cc(C(F)(F)F)nc(N3CCC(N)CC3)n2)cnn1C,19.4
10,Cc1ccc(CN2CC[C@H]3[C@@H]2CCC(=O)N3CCN2CCCC2)s1,5.11
11,Cc1nc2ccc(C(=O)N3CCn4c(C)nnc4C3)cc2nc1C,21
12,O=C(Cc1ccsc1)N1C[C@H]2CCC[C@@]2(COCc2ccccn2)C1,7.92
13,Cc1ccc(C)c(OC(C)C(=O)NCCNc2cccnc2)c1 (centres undefined),60.6
14,CC(C)(O)CCc1cccc(C(=O)NCc2cnn3cccnc23)c1,2.22
15,O=C(c1ccc2nccnc2c1)N1CCN(CCO)[C@@H]2CS(=O)(=O)C[C@@H]21,3.97
16,COc1cccn(CC(=O)N(C)CCOc2cc(C)cc(C)c2)c1=O,105
17,Cc1nnc(NCC(c2cccs2)N2CCCC2)c(C#N)c1C (centres undefined),32.9
18,Cc1nc2ccccc2nc1CN(C)CC1CCCN1c1cccnn1 (centres undefined),34.7
19,Cc1nn(C)c(C)c1S(=O)(=O)N1CC[C@@H]2O[C@@H](C)C[C@H]2C1,7.69
20,Cc1noc(C(C)Nc2ccc3c(c2)CCC3)n1 (centres undefined),9.38
21,Cn1nc2c(cc1=O)CN(Cc1nc(C(C)(C)C)no1)CC2,82.4
22,Fc1ccc(N2CCC3(CC2)CC(OCc2cccnc2)CO3)cc1 (centres undefined),56.1
23,Cc1nccc([C@H]2C[C@@H]3CCN(S(=O)(=O)C4CC4)C[C@H]3O2)n1,11.1
